According to the supplement of paper PMC10849652:
The full data set covers some 8,800 targets. This sample favours those with a hit. About 0.5% of all pairs of compound and target were hits.

Experiments:
Test in all cases: log2 fold change, soluble protein after heating vs DMSO (PISA); higher = thermal stabilisation; K562 lysate, 10 uM; active = over 0.2 and 3.5 SD of the protein, either way, in both replicates (recomputed)
ibrutinib = compound: C=CC(=O)N1CCC[C@@H](n2nc(-c3ccc(Oc4ccccc4)cc3)c3c(N)ncnc32)C1 [ibrutinib]
Outline: (§1)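 Pellets of K562 cells were dounce-homogenised in PBS pH 7.4 with 1 mM MgCl2, and the crude extract was held at 1 mg/mL protein for a 30 min treatment with 10 μM compound. Aliquots were heated for 3 min over 48°C-58°C and pooled before NP-40 was added to 0.5% at 4°C. The supernatant from 21,000xg for 90 min was quantified by TMTpro 16plex LC-MS/MS with channel sums equalised. Values are reported from duplicates as log-two fold change in thermal stability relative to solvent controls.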

[1] = compound: CC(=O)c1cnc2ccc(-c3cc(Cl)c(O)c(Cl)c3)nc2c1N[C@H]1CC[C@H](CN(C)C)CC1
Outline: as §1

ralimetinib = compound: CC(C)(C)Cn1c(N)nc2ccc(-c3[nH]c(C(C)(C)C)nc3-c3ccc(F)cc3)nc21 [ralimetinib]
Outline: as §1

[2] = compound: CC(C)(O)CC(=O)NCCn1ccc2ncnc(Nc3ccc(Oc4cccc(C(F)(F)F)c4)c(Cl)c3)c21
Outline: as §1

[3] = compound: CC(C)C1=C2N=C(C=C(N2N=C1)NCC3=CC=CC=C3)NCCCCCCN
Outline: as §1

[4] = compound: CC1=C(C(CC(=O)N1)C2=CC=C(C=C2)C(F)(F)F)C(=O)NC3=C(C=C4C(=C3)C=NN4)F
Outline: as §1

[5] = compound: CC1=C(C2=C(C=C1)C(=O)C3=CC=CC=C3N2CCCN)C
Outline: as §1

[6] = compound: CC1=C(C=C(C=C1)NC(=O)C2=CC(=CC=C2)C(C)(C)C#N)NC3=CC4=C(C=C3)N=CN(C4=O)C
Outline: as §1

[7] = compound: CC1=C(C=C(C=C1)NC(=O)C2=CC(=CC=C2)N(C)C)NC(=O)C3=CC=C(C=C3)O
Outline: as §1

[8] = compound: CC1=CC=C(C=C1)SC2=C3C=C(SC3=CN=C2)C(=O)N
Outline: as §1

Measured: log2 fold change

NBEAL2 (UniProt Q6ZNJ1)
Sequence of UniProt Q6ZNJ1 (Q6ZNJ1 whole entry, looked up): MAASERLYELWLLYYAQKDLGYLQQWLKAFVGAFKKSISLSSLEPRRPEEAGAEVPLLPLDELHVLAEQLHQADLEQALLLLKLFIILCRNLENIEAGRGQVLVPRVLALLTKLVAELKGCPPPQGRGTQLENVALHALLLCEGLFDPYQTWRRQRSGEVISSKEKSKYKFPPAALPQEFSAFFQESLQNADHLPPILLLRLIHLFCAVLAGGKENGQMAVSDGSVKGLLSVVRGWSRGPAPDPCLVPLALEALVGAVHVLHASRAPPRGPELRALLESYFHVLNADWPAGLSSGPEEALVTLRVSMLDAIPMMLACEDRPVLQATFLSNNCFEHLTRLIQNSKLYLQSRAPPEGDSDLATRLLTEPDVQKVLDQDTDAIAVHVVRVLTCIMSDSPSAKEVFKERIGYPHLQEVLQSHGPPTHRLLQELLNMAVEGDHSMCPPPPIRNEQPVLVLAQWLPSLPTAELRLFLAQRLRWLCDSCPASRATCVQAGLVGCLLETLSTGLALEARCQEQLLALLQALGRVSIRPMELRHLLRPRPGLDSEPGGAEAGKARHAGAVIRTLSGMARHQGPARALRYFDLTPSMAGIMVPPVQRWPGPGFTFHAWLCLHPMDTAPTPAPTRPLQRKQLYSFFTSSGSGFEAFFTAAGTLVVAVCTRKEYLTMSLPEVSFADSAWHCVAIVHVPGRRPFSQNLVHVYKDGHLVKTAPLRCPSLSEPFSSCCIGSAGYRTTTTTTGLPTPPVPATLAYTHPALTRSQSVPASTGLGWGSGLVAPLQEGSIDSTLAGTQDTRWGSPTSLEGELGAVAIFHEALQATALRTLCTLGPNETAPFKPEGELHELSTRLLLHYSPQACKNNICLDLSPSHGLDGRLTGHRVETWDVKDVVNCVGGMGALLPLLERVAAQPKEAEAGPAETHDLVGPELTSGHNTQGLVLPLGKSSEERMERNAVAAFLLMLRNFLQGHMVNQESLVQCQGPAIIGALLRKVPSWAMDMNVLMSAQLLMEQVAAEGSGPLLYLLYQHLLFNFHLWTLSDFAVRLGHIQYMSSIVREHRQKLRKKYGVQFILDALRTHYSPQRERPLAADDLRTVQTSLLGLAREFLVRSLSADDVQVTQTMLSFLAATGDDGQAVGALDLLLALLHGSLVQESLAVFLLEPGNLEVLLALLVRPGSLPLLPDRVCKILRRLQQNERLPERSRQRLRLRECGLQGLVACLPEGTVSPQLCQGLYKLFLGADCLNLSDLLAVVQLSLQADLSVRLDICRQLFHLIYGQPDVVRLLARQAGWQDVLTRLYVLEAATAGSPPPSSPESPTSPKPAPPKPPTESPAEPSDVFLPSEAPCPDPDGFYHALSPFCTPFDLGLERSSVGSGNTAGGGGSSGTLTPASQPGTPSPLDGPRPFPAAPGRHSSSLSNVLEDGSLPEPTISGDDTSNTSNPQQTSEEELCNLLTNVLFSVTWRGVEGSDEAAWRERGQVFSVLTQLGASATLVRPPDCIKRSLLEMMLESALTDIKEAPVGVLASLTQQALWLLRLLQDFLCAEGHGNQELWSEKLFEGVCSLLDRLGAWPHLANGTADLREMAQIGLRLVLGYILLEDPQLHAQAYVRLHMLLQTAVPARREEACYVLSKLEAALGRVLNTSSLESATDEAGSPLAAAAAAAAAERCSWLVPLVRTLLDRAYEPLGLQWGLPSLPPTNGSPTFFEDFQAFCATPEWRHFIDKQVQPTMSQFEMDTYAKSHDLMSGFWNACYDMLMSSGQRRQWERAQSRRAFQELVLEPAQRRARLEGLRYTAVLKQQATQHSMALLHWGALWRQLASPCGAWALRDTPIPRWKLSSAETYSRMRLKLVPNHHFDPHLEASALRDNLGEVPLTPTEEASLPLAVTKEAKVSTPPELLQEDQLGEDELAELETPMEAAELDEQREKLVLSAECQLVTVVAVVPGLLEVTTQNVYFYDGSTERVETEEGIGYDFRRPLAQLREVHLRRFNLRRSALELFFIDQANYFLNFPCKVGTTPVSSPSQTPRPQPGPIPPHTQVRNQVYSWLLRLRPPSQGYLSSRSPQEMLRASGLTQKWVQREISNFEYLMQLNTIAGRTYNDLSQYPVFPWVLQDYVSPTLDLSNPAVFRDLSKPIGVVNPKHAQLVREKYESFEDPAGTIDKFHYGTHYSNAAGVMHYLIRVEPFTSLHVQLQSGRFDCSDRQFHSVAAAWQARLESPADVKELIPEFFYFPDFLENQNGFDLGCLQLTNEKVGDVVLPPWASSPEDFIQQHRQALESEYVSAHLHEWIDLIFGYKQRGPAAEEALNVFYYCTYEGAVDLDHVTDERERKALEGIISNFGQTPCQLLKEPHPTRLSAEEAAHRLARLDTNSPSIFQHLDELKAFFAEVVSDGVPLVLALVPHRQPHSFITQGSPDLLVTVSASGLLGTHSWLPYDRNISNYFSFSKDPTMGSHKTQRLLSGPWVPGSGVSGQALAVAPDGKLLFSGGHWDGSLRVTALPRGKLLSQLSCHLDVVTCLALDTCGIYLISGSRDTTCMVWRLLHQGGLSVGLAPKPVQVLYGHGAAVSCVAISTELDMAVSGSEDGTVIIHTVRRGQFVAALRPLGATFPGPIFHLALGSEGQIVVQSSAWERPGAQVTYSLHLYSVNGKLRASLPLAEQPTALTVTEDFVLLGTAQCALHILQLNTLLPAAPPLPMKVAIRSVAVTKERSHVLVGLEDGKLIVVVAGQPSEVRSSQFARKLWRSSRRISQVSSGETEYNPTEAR
inactive: ibrutinib -0.048 | [1] 0.011 | ralimetinib 0.023 | [2] -0.047 | [3] 0.003 | [4] 0.036 | [5] -0.011 | [6] 0.047 | [7] 0.06 | [8] -0.013

MSI2 (UniProt Q96DH6)
active: [6] -0.315
inactive: ibrutinib 0.044 | [1] -0.024 | ralimetinib 0.032 | [2] -0.039 | [3] 0.015 | [4] -0.029 | [5] 0.009 | [7] 0.03 | [8] 0.054

NFKBIE (UniProt O00221)
inactive: ibrutinib -0.018 | [1] 0.054 | ralimetinib -0.008 | [2] -0.059 | [3] -0.05 | [4] 0.015 | [5] -0.044 | [6] 0.027 | [7] 0.05 | [8] 0.018

MSH3 (UniProt P20585)
inactive: ibrutinib 0 | [1] -0.017 | ralimetinib 0.024 | [2] -0.037 | [3] -0.039 | [4] 0.023 | [5] -0.025 | [6] -0.018 | [7] -0.007 | [8] -0.005

NUP133 (UniProt Q8WUM0)
inactive: ibrutinib 0.016 | [1] -0.015 | ralimetinib 0.006 | [2] 0.045 | [3] -0.01 | [4] 0.064 | [5] -0.02 | [6] 0.01 | [7] 0.009 | [8] -0.002

NAA30 (UniProt Q147X3)
Sequence of UniProt Q147X3 (Q147X3 whole entry, looked up): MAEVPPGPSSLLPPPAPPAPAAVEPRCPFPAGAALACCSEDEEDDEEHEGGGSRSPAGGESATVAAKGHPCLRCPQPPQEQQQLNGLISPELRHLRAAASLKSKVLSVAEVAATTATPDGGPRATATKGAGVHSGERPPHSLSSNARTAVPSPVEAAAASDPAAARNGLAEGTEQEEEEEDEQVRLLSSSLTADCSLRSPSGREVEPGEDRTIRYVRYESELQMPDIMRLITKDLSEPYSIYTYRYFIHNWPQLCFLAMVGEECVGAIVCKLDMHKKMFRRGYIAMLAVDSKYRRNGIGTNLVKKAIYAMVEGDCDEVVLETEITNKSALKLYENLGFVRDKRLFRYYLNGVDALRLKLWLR
inactive: ibrutinib 0.013 | [1] -0.017 | ralimetinib 0.057 | [2] -0.037 | [3] -0.018 | [4] 0.084 | [5] -0.024 | [6] -0.045 | [7] 0.004 | [8] 0.046

OAT (UniProt P04181)
Sequence of UniProt P04181 (P04181 whole entry, looked up): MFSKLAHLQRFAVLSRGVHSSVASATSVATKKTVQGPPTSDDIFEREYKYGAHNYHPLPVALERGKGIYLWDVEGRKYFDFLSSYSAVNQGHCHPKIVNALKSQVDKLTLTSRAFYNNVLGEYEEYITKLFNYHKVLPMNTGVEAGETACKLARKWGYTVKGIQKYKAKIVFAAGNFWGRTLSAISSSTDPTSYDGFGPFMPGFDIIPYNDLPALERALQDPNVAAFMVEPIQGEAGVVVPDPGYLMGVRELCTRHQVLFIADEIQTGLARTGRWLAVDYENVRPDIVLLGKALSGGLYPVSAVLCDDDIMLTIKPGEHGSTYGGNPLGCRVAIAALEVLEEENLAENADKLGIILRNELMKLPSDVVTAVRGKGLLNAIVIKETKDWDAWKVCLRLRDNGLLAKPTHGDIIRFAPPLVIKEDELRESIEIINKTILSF
inactive: ibrutinib -0.007 | [1] 0.013 | ralimetinib 0.009 | [2] 0.002 | [3] 0 | [4] -0.045 | [5] -0.018 | [6] -0.006 | [7] 0.034 | [8] -0.009

NOB1 (UniProt Q9ULX3)
Sequence of UniProt Q9ULX3 (Q9ULX3 whole entry, looked up): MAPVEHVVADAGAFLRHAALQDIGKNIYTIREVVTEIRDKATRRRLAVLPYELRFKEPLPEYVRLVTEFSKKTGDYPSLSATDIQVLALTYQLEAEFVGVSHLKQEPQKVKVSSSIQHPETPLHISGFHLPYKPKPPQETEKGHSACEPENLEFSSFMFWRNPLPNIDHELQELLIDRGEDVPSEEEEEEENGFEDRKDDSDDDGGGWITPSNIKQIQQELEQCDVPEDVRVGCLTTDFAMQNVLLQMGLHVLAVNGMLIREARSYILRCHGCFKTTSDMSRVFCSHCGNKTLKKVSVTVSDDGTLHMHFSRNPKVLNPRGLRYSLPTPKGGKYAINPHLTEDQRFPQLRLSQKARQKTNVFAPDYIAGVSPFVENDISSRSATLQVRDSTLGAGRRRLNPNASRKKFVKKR
inactive: ibrutinib -0.005 | [1] 0.018 | ralimetinib -0.028 | [2] 0.014 | [3] 0.013 | [4] -0.001 | [5] -0.046 | [6] 0.03 | [7] 0.019 | [8] 0.004

NOSIP (UniProt Q9Y314)
inactive: ibrutinib 0.028 | [1] 0.037 | ralimetinib 0 | [2] 0.009 | [3] -0.014 | [4] -0.009 | [5] 0 | [6] 0.047 | [7] 0.027 | [8] -0.009

NR2F2 (UniProt P24468)
inactive: ibrutinib 0.007 | [1] -0.09 | ralimetinib -0.006 | [2] -0.069 | [3] -0.067 | [4] 0.097 | [5] 0.032 | [6] -0.031 | [7] 0.065 | [8] -0.042

OSBP (UniProt P22059)
inactive: ibrutinib -0.007 | [1] 0.003 | ralimetinib -0.019 | [2] -0.007 | [3] -0.19 | [4] 0.018 | [5] 0.04 | [6] -0.103 | [7] 0.011 | [8] -0.003

NTPCR (UniProt Q9BSD7)
Sequence of UniProt Q9BSD7 (Q9BSD7 whole entry, looked up): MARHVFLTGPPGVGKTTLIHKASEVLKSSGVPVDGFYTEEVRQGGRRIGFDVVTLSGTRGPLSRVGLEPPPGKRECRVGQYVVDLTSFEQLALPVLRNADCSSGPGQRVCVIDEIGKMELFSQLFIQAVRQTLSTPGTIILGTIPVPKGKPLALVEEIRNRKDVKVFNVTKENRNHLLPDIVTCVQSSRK
inactive: ibrutinib -0.004 | [1] 0.002 | ralimetinib 0.014 | [2] 0 | [3] 0.022 | [4] 0.018 | [5] 0.014 | [6] -0.002 | [7] 0.066 | [8] -0.001

NRIP1 (UniProt P48552)
inactive: ibrutinib -0.018 | [1] -0.055 | ralimetinib -0.05 | [2] -0.165 | [3] -0.007 | [4] 0.093 | [5] -0.217 | [6] 0.175 | [7] -0.005 | [8] -0.102

NNT (UniProt Q13423)
inactive: ibrutinib 0.012 | [1] -0.016 | ralimetinib -0.095 | [2] -0.01 | [3] -0.05 | [4] -0.011 | [5] -0.019 | [6] -0.007 | [7] 0.01 | [8] -0.009

MSH6 (UniProt P52701)
inactive: ibrutinib 0.001 | [1] 0.022 | ralimetinib 0.024 | [2] 0.003 | [3] 0.027 | [4] -0.01 | [5] -0.01 | [6] -0.002 | [7] 0.057 | [8] 0.003

NCAPH (UniProt Q15003)
inactive: ibrutinib 0.006 | [1] 0.016 | ralimetinib -0.002 | [2] -0.031 | [3] -0.013 | [4] 0.003 | [5] -0.001 | [6] -0.003 | [7] 0.012 | [8] 0.011

MRPL53 (UniProt Q96EL3)
inactive: ibrutinib 0.041 | [1] -0.018 | ralimetinib 0.062 | [2] -0.047 | [3] 0.016 | [4] -0.047 | [5] 0.011 | [6] 0.042 | [7] 0.044 | [8] 0.011

MYO1C (UniProt O00159)
active: [6] -0.292
inactive: ibrutinib 0.037 | [1] 0.031 | ralimetinib 0.075 | [2] -0.032 | [3] -0.009 | [4] -0.03 | [5] 0.017 | [7] 0.021 | [8] 0.06

MTA2 (UniProt O94776)
inactive: ibrutinib -0.014 | [1] -0.023 | ralimetinib 0.03 | [2] 0.021 | [3] 0.032 | [4] 0.011 | [5] 0.018 | [6] -0.008 | [7] 0.043 | [8] -0.009

NSL1 (UniProt Q96IY1)
inactive: ibrutinib -0.019 | [1] -0.002 | ralimetinib 0.003 | [2] -0.052 | [3] 0.011 | [4] -0.066 | [5] 0.023 | [6] 0.009 | [7] 0.008 | [8] 0.036

NPM3 (UniProt O75607)
inactive: ibrutinib 0.038 | [1] 0.03 | ralimetinib 0.029 | [2] -0.077 | [3] 0.018 | [4] 0.048 | [5] -0.03 | [6] 0.069 | [7] 0.018 | [8] -0.037

NQO1 (UniProt P15559)
inactive: ibrutinib 0.009 | [1] -0.003 | ralimetinib 0.033 | [2] 0.081 | [3] -0.009 | [4] 0.001 | [5] 0.159 | [6] 0.038 | [7] -0.025 | [8] 0.067

NACC1 (UniProt Q96RE7)
Sequence of UniProt Q96RE7 (Q96RE7 whole entry, looked up): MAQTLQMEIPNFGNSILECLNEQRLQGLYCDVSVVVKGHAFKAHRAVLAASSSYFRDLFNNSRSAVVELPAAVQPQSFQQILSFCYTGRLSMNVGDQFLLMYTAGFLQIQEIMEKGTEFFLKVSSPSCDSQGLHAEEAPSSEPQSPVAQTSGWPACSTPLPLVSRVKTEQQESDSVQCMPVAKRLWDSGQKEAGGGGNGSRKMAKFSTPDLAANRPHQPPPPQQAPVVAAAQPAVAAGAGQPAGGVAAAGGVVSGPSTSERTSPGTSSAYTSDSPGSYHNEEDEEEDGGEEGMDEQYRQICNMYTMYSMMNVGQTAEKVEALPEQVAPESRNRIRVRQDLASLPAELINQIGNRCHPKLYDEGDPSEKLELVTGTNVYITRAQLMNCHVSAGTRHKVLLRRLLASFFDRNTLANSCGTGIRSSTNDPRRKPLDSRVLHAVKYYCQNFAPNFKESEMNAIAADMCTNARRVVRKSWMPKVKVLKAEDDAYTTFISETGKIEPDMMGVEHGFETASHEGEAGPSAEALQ
inactive: ibrutinib -0.015 | [1] -0.001 | ralimetinib 0.009 | [2] -0.003 | [3] -0.014 | [4] 0.039 | [5] -0.016 | [6] -0.022 | [7] 0.009 | [8] -0.022

PANK4 (UniProt Q9NVE7)
inactive: ibrutinib 0.039 | [1] 0.001 | ralimetinib 0.023 | [2] -0.008 | [3] 0.036 | [4] -0.01 | [5] -0.024 | [6] -0.001 | [7] -0.005 | [8] -0.005

OCRL (UniProt Q01968)
inactive: ibrutinib 0.051 | [1] -0.038 | ralimetinib -0.016 | [2] 0.016 | [3] 0.044 | [4] 0.013 | [5] 0.036 | [6] 0.022 | [7] -0.002 | [8] 0.033

NARS2 (UniProt Q96I59)
inactive: ibrutinib 0.01 | [1] 0.009 | ralimetinib 0.009 | [2] 0.003 | [3] -0.001 | [4] 0.017 | [5] -0.024 | [6] -0.007 | [7] 0.045 | [8] 0.038

NUMBL (UniProt Q9Y6R0)
inactive: ibrutinib 0.047 | [1] -0.023 | ralimetinib -0.009 | [2] 0.028 | [3] 0.07 | [4] 0.071 | [5] -0.081 | [6] 0.076 | [7] 0.058 | [8] -0.008

PARD3 (UniProt Q8TEW0)
inactive: ibrutinib 0.026 | [1] 0.134 | ralimetinib -0.017 | [2] -0.011 | [3] 0.001 | [4] 0.011 | [5] 0.006 | [6] 0.116 | [7] 0.01 | [8] -0.068

MTCH2 (UniProt Q9Y6C9)
Sequence of UniProt Q9Y6C9 (Q9Y6C9 whole entry, looked up): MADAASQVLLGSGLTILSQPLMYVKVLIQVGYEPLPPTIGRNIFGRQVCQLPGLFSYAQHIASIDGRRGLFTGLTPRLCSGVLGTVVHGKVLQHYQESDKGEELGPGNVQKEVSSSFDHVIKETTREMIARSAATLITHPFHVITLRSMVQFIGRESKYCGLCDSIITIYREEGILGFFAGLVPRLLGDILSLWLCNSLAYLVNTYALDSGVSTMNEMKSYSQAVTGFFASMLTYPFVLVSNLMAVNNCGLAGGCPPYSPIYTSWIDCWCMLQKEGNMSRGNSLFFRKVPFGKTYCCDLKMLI
inactive: ibrutinib 0.008 | [1] -0.022 | ralimetinib 0.022 | [2] 0.023 | [3] 0.044 | [4] -0.019 | [5] -0.011 | [6] 0.043 | [7] -0.036 | [8] 0.031

NELFA (UniProt Q9H3P2)
inactive: ibrutinib 0 | [1] 0.001 | ralimetinib -0.038 | [2] 0.003 | [3] -0.012 | [4] 0.008 | [5] 0.008 | [6] -0.022 | [7] -0.04 | [8] -0.024
